Screens (PubChem)
Wnt act – Wnt/beta-catenin pathway activators, primary screen, cell-based, plate reader, single point; Wnt/beta-catenin reporter cell assay, activator; activation, % at 9.35 µM; 1.2% of 300,000 active; in the data active = activation above about 30%, passing the limit was not always enough; inconclusive = no clear call, values can overlap the other calls;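 note: 0% = neutral control wells and 100% = positive control wells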
MITF act – activators of MITF-driven TRPM1 promoter reporter, primary screen, cell-based, SK-MEL-5, luciferase, single point. activation, % at 12.5 µM. SK-MEL-5 TRPM1-promoter luciferase, 24 h; % of positive control, neutral wells = 0. 0.75% of 300,000 active;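 active = mean activation of at least 80% with every replicate also reaching 80%; inconclusive = mean reaches 80% but some replicate falls short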;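 note: 0% = neutral control wells and 100% = parthenolide positive control wells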
HSF1 inh – HSF1 inhibitors in luciferase reporter cells, primary screen, cell-based, NIH3T3, luminescence; NIH3T3-HGL HSE-luciferase, MG132-induced, luminescence 8 h; stronger effect = lower value; 0.77% of 300,000 active; activity change, negative = inhibition, % at 7.5 µM (by protocol);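 active = more than half of replicate wells show activity change below -50%, luminescence cut by over half; inconclusive = some wells, but at most half, below -50%; inactive = no replicate well below -50%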;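 note: luciferase reports HSF-1 transcriptional activity via heat shock element; 0% = median of DMSO wells and -100% = zero luminescence signal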
HSF-1 act – HSF-1 activators, primary screen, NIH3T3-HGL cells, MG132 stress, luminescence, single point; 1.7% of 300,000 active; activation, % at 9 µM; NIH3T3-HGL HSF-1 luciferase reporter, 8 h; 100% = twice DMSO control signal;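 active = mean replicate activation of at least 50% with a set share of replicates each reaching 50%; inconclusive = only one of those two conditions met; inactive = mean below 50% and too few replicates reaching it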;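 note: 0% = median of the neutral control wells and 100% = twice that signal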
esBAF inh – Bmi1 luciferase reporter increase in mESCs, primary screen, esBAF inhibitor project, mouse ES cells, Bmi1 luciferase knock-in, single point; 24 h; 100% = twice the neutral-well signal; reporter increase, % at 12.5 µM; 2% of 350,000 active; AID 602393, 2012; in the data active = activation above about 40%; inconclusive = no clear call, values can overlap the other calls;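 note: 0% = median of the plate's neutral control wells and 100% = double that signal; a rise in the Bmi1 reporter signal indicates esBAF inhibition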
Active calls of the source: *; ? = inconclusive; / = no result given. Hits are enriched below; roughly 3.9% of the tested compounds scored in any of these assays.

SMILES | Wnt act | MITF act | HSF1 inh | HSF-1 act | esBAF inh
CN(C)c1ccnc(NCc2ccccc2)c1C#N | 10.0 | / | 4.4 | 11.2 | 3.3
COc1ccc(OCc2cc(C(=O)NCc3nc(C)cs3)no2)c(Cl)c1 | 14.1 | 48.1 | 22.6 | 12.7 | ?
CC1(CCC(=O)O)C(=O)CCC2C1CCC1(C)C2CCC1(C)O (configuration not stated) | 33.2* | 7.5 | / | / | -2.5
O=C(Nc1nc(-c2nc3ccccc3s2)cs1)C1CC1 | 48.7* | / | 33.7 | 67.3* | 29.8
CC(=O)Nc1ccc(-c2csc(Nc3ncccn3)n2)cc1 | 33.2* | 58.1 | 11.8 | 44.6 | 20.1
CC1(C)CC(=O)C=C(c2ccc(-c3ccc(OC(F)(F)F)cc3)cc2)C1=O | 6.9 | / | / | / | 56.4*
O=C(Nc1nc2ccc(C(=O)N3CCCCC3)cc2s1)C1CCCCC1 | -1.0 | 0.3 | -19.4 | -15.7 | /
CN(C)c1ccc2c(c1)[C@@H]1C[C@@H](CC(=O)NC3CCCC3)O[C@H](CO)[C@@H]1O2 | / | / | / | / | 0.8
CC(=O)c1ccc(NC(=O)C2C3C=CC(O3)C2C(=O)O)cc1 (configuration not stated) | -1.2 | 6.7 | 11.5 | 58.5* | -3.5
Cc1cc(C)n2nc(C(=O)Nc3ccc(S(=O)(=O)N4CCCC4)cc3)nc2n1 | -1.5 | -5.9 | -8.4 | -2.2 | -3.7
CC(C)N(C(C)C)S(=O)(=O)c1ccc(Cl)nc1 | -0.7 | -13.9 | -6.0 | 5.3 | /
Cc1ccc(S(=O)(=O)CC(=O)Nc2ccc(S(=O)(=O)Nc3onc(C)c3C)cc2)cc1 | / | 10.1 | -83.5* | -87.6 | -2.3
CC(=O)c1ccc(NC(=O)C(C)n2nc(-c3ccccc3)c3cc(Cl)ccc32)cc1 (configuration not stated) | -6.5 | -7.1 | -66.8* | -72.6 | 1.2
C[C@@H]1CCCCO[C@@H](CN(C)C(=O)NC2CCCCC2)[C@@H](C)CN([C@H](C)CO)C(=O)c2cc(NC(=O)c3ccccc3)ccc2O1 | / | / | / | / | -2.8
Brc1ccc(-n2cnc(-c3ccccc3)c2)cc1 | 44.9* | 45.4 | 45.9 | 77.5* | 11.6
CO[C@H]1CN(C)C(=O)c2cc(NC(=O)Nc3ccccc3F)ccc2OC[C@H](C)N(Cc2ccccc2C(=O)O)C[C@@H]1C | / | / | / | / | 2.3
CN(C(=S)NC(=O)/C=C/c1ccc(F)cc1)C1CCCCC1 | -0.8 | -2.9 | 32.2 | 66.8* | /
CO[C@@H](CN(C)C(=O)Nc1ccc(C(F)(F)F)cc1)[C@H](C)CN(Cc1ccccc1Cl)[C@@H](C)CO | / | / | / | / | -5.1
COc1ccc(N(C(=O)c2ccc(S(=O)(=O)N3CCCC3)cc2)C2C=CS(=O)(=O)C2)cc1 (configuration not stated) | 39.8* | -10.1 | -1.2 | 16.4 | 6.0
CCC(NC(=S)NC1CCCCC1)c1ccccc1 (configuration not stated) | -5.1 | -8.3 | -86.8* | -89.6 | -4.6
COc1ccc(C(=O)Nc2ccc3ccccc3n2)cc1OC | 21.5 | 53.1 | 26.8 | 40.3 | 70.4*
COc1ccc(Nc2ncnc3c2c(C)c(C)n3CCCN(C)C)cc1 | -0.5 | 36.2 | -54.5* | -52.3 | 9.8
CC(C)[C@H](C)NC(=O)N(C)C[C@@H]1OCc2ccccc2-c2c(n(C)c3ccccc23)C(=O)N([C@H](C)CO)C[C@@H]1C | / | / | / | / | 8.8
CN(CC(=O)Nc1ccc(F)cc1)C(=O)COC(=O)c1cccc(N(C)C)c1 | 41.2* | / | / | / | 47.9*
O=C(Nc1ccccc1C(=O)N1CCCC1)c1ncoc1-c1cccc(Cl)c1 | -2.1 | -23.2 | 22.1 | 61.6* | -1.1
SMILES | Wnt act | MITF act | HSF1 inh | HSF-1 act | esBAF inh
CN1C(=O)c2cc(NC(=O)c3ccc(C(F)(F)F)cc3)ccc2OC[C@@H]2O[C@H](CC(=O)O)CC[C@@H]21 | / | / | / | / | -3.4
COc1ccc(-c2cc3nc4n(c(=O)c3s2)CCCCC4)cc1 | 36.9* | / | 17.9 | 40.0 | 7.4
Cc1ccc(NC(=O)CN(C)S(=O)(=O)c2cccs2)c(Br)c1 | 1.2 | 10.7 | -11.3 | -26.3 | 31.7
CCCC/C=C1\CCc2c([nH]c3ccccc23)C1=O | 3.7 | 64.9 | 21.4 | 48.6 | ?
COC(=O)[C@H]1[C@H](CO)[C@H]2Cn3c(ccc(-c4ccc(F)cc4)c3=O)[C@H]2N1S(C)(=O)=O | / | / | / | / | 2.4
CN(C)C(=O)C[C@@H]1CC[C@@H]2[C@H](COC[C@H](O)CN2CC2CCCC2)O1 | / | / | / | / | -11.6
Cc1ccc(S(=O)(=O)N(C)C[C@H]2OCCCC[C@@H](C)Oc3ccc(NC(=O)NC4CCCCC4)cc3C(=O)N([C@H](C)CO)C[C@H]2C)cc1 | / | / | / | / | -4.3
CCN(CC)CCNCc1cc(Cl)ccc1OCc1ccccc1F | 4.3 | 9.7 | -61.4* | -71.3 | -7.6
COc1cccc(S(=O)(=O)N[C@@H]2C=C[C@@H](CC(=O)NCc3ccncc3)O[C@H]2CO)c1 | / | / | / | / | -2.9
CC1C=NC(S(=O)(=O)N2CC[C@@H]3[C@@H](CO)N(C)c4ccc(-c5ccccc5F)cc4[C@@H]32)=N1 (some centres not stated) | / | / | / | / | -5.2
C/C(=N\NC(=O)c1nnn(-c2nonc2N)c1-c1ccccc1)c1cccnc1 | 0.4 | 8.4 | / | / | /
O=S(=O)(Nc1ccncc1)c1ccccc1 | -6.8 | / | -1.6 | -4.7 | -2.2
CCOC(=O)C1(Cc2ccc(OC)cc2)CCN(C(=O)c2cc3ccccc3[nH]2)CC1 | 22.6 | 0.8 | 56.3 | 77.3* | /
O=C(Nc1ccccc1O)c1c(O)c2c([nH]c1=O)CCCC2 | -2.5 | 27.4 | -6.0 | 7.1 | 84.6*
CCC(=O)Nc1nc2c(OC)ccc(OC)c2s1 | 6.9 | -9.6 | 6.1 | -3.1 | -3.5
Cc1ccccc1NC1=C/C(=N\S(=O)(=O)c2cccs2)c2ccccc2C1=O | -28.5 | / | -94.5* | -94.6 | -73.7
O=C(CSc1n[nH]c(-c2ccccc2)n1)Nc1ccccc1O | -0.3 | -23.4 | 36.7 | 64.9* | /
COc1ccc(/C(C)=N/NC(=S)NCCc2ccccc2)c(O)c1 | 0.6 | / | 20.7 | 52.9* | -3.8
COC1(OC)C(/C=C/c2ccc(C)cc2)C(C#N)(C#N)C1(OC)OC (configuration not stated) | -0.5 | / | 51.9 | 54.8* | -10.0
CCOC(=O)c1ccc(NC(=O)/C=C/c2cccs2)cc1 | 25.1 | 87.7* | 31.9 | 53.2* | /
Cc1ccc(NC(=O)c2cc(-c3ccccc3)nn2-c2ccccc2)cc1 | -0.7 | 2.7 | 7.9 | 1.5 | /
C=CC(C)N1C(=O)S/C(=C\c2ccc(N3CCOCC3)cc2C)C1=O (configuration not stated) | 10.5 | 44.3 | 10.4 | 17.1 | /
COc1ccc(NC(=O)Nc2ccc3c(c2)C(=O)N([C@@H](C)CO)C[C@H](C)[C@@H](CN(C)Cc2ccc4c(c2)OCO4)OCCCC[C@H](C)O3)cc1 | / | / | / | / | -3.5
CCN(Cc1ccc2c(c1)OCO2)C(=O)/C=C/c1cccc(Br)c1 | 0.6 | / | -73.9* | -79.7 | 1.1
Cc1ccc(C(=O)/C=C/c2ccc(-c3ccccc3[N+](=O)[O-])o2)cc1 | -2.7 | -9.1 | 1.9 | -0.9 | /
